Screening results (PubChem)
KB-V1 MDR tox = kills drug-selected multidrug resistant KB-V1 cells; 400,000 tested, 3.4% active; KB-V1 MDR cells viability, CellTiter-Glo, 72 h; Potency, µM (titrated, usually from 46.1 µM), usual class: cytotoxic; also: nearly all actives have a fitted effect of over 60% in size
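Cells of the MDR subline KB-V1 are plated, dosed with compound at multiple concentrations, and incubated 72 h at 37 degrees C; CellTiter-Glo is then added and luminescence read after 10 min.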
HT1080-NT tox = kills 2HG-producing HT-1080-NT fibrosarcoma cells | HT-1080-NT fibrosarcoma viability, CellTiter-Glo ATP luminescence, 48 h | Potency, µM (top dose mostly 46.1 µM), most hits filed as cytotoxic | 360,000 tested, 1.6% active;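 also: NT is the 2HG producing partner of a matched IDH1 knockdown line; nearly all actives have a fitted effect of over 55% in size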
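HT-1080-NT fibrosarcoma cells (2HG-overproducing), 750 cells/well in RPMI with 5% FBS, dosed after 2 h and incubated 48 h at 37C. CellTiter-Glo luminescence normalized to DMSO and no-cell wells; concentration-response curves fitted and classed.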
HT1080 IDH1KD tx = toxicity to HT-1080 IDH1 knockdown cells (counter line); HT-1080 IDH1 knockdown viability, ATP luminescence, 48 h; Potency, µM (series often up to 46.1 µM), most hits filed as cytotoxic; 360,000 tested, 2% active; AID 686971
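Using the IDH1-knockdown HT-1080 line run in the same batch and compound series as the NT line, viability after 48 h at 37 °C was determined by CellTiter-Glo luminescence and expressed as % activity.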
DT40 TDP1 CPT = DT40-hTDP1 cell growth loss with CPT; chicken DT40 Tdp1-/-;hTDP1 cells + 20 nM CPT, ATP luminescence, 48 h; Potency, µM (titrated, usually from 46.2 µM), most hits filed as inhibitors; 420,000 tested, 12% active; AID 686979; also: nearly all actives have a fitted effect of over 55% in size
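Cell growth measured by CellTiter-Glo luminescence after a minimum 48 h, 37 C compound exposure with 20 nM CPT in Tdp1-knockout DT40 cells stably expressing hTDP1, seeded 400/well; qHTS titration format.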
KB-3-1 tox = kills parental KB-3-1 adenocarcinoma cells. KB-3-1 viability, CellTiter-Glo ATP luminescence, 72 h. 400,000 tested, 1.4% active. AID 1347075. Potency, µM (doses to about 46.1 µM), most hits filed as cytotoxic; also: nearly all actives have a fitted effect of over 60% in size
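KB-3-1 cells, DMEM (no phenol red) + 10% FBS; compound by pin transfer, 72 h, 37 °C. Readout: CellTiter-Glo luminescence after 10 min. Data normalized, curve-fitted.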
TDP1 cell noCPT = qHTS for Inhibitors of human tyrosyl-DNA phosphodiesterase 1 (TDP1): qHTS in cells in absence of CPT. Potency, µM (top dose mostly 46.2 µM), hits mostly inhibitors. DT40 Tdp1-/- hTDP1 cells, no CPT, ATP luminescence, 48 h. 420,000 tested, 15% active; also: nearly all actives have a fitted effect of over 55% in size
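Stably hTDP1-transfected Tdp1-null chicken DT40 cells were treated with library compounds minus camptothecin and grown for at least 48 hr at 37 °C, after which cellular ATP was quantified by luminescence.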
A number is an active result; . = inactive; ? = inconclusive; / = no result given; [ ] = dose if it differs, or a comment. Shown are actives, neighbours in structure and some others; about 19% of the full set was active somewhere. Calls follow the shape of the dose curve; as a rule, active = well fitted curve in the direction sought with a large enough effect; inconclusive = small, poorly fitted or top-dose-only effect, or another doubt; inactive = no such curve, though single readings can be large; an effect the other way counts as inactive or inconclusive.

SMILES	KB-V1 MDR tox	HT1080-NT tox	HT1080 IDH1KD tx	DT40 TDP1 CPT	KB-3-1 tox	TDP1 cell noCPT
CCCN(CCC)c1nc2ccccc2nc1C(C#N)C(=O)OCCOC (stereo not drawn)	.	.	.	?	.	23µM
Cc1ccc(-n2c(=O)[nH]c3c(C(N)=O)nc(C(C)C)nc32)cc1	.	.	.	.	.	?
O=C(Cc1ccccc1Cl)Nc1cccc(S(=O)(=O)N2CCCCCC2)c1	.	.	.	.	.	.
COc1ccccc1N1CCN(C(=O)c2sc3nc(-c4ccc(F)cc4)cn3c2C)CC1	.	.	.	23µM	?	16µM
CCCCCCCCN1C(=O)[C@H](CC(=O)NCc2ccc(C)o2)C[C@@]2(C(=O)OC)CCCCC=C12	?	?	?	?	.	20.6µM
COc1ccc(OC)c(NS(=O)(=O)c2ccc(NC(=O)c3ccc(NS(C)(=O)=O)cc3)cc2)c1	.	.	.	.	16µM	.
COc1cccc(C(=O)CC(=O)C(=O)Nc2cccc([N+](=O)[O-])c2C)c1	.	?	.	14.6µM	.	11.6µM
O=C(Nc1ccccc1C(=O)N1CCOCC1)c1cccc(S(=O)(=O)N2CCCC2)c1	9.2µM	.	.	.	.	.
COc1cccc(NC(=O)CN(C)C(=O)c2ccc(NC3CC3)c([N+](=O)[O-])c2)c1	7.3µM	.	.	.	.	?
COc1ccccc1NS(=O)(=O)c1cc(NC(=O)C2CCC2)ccc1N1CCCCC1	.	.	.	?	.	?
Cc1cn(C2CC(O)C(O)C(CO)O2)c(=O)[nH]c1=O (stereo not drawn)	.	.	.	.	.	.
COc1ccc(/C=C/C(=O)c2cc(Cl)cc(Cl)c2O)c(OC)c1	.	.	.	.	.	?
O=C(N/N=C/c1ccncc1)c1cccs1	.	.	.	.	.	.
Cc1ccc(S(=O)(=O)CCC(=O)Nc2nc(-c3ccccn3)cs2)cc1	.	.	.	6.5µM	?	5.8µM
CCc1ccc(C(O)c2ncc(-c3ccccc3C(F)(F)F)[nH]2)cc1 (stereo not drawn)	?	.	.	29µM	.	?
COc1cccc(C(=O)C2CCCN(Cc3cccn3-c3ccccn3)C2)c1 (stereo not drawn)	.	?	?	?	.	18µM
NC(=S)N/N=C/c1c(O)c(Br)cc2oc3c(c12)CCCC3	?	.	.	5.2µM	21µM	5.2µM
O=C(N/N=C/c1ccccc1)NC1CCCCC1	16µM	.	.	?	.	?
C[C@H](O)[C@@H]1C(=O)N2CCc3c([nH]c4ccccc34)[C@@H]2C[C@@H]1N(C)C(=O)NC1CCCCC1	.	.	.	.	?	?
CCCOc1c(Br)cc(C(=O)OCC(=O)NC2CC2)cc1OC	.	.	.	.	.	.
C/C(=N\NC(=O)c1nnn(-c2nonc2N)c1-c1ccccc1)c1ccccc1O	.	?	1.84µM	2.31µM	?	1.46µM
O=C(c1ccc(F)cc1Cl)N(c1ccccn1)C1CCCCC1	?	.	.	18µM	.	15µM
CCc1ccc(CNC(=O)CCCN2C(=O)c3cccnc3Oc3ccc(Cl)cc32)cc1	.	/	/	21µM	.	18µM
Cc1cccc(NC(=O)CSc2nnc3c4ccccc4n(C)c3n2)c1	.	/	/	.	.	.
COc1cccc(CNc2ncnc3ccc(-c4c(C)noc4C)cc23)c1	?	/	/	/	.	/
SMILES	KB-V1 MDR tox	HT1080-NT tox	HT1080 IDH1KD tx	DT40 TDP1 CPT	KB-3-1 tox	TDP1 cell noCPT
COc1cc(C(=O)ON=C2C=C(C)C(=O)C(C)=C2)cc(OC)c1OC	.	.	.	15µM	.	16µM
Cc1cc(/C=C(\C#N)C(=O)Nc2ccc(F)cc2)c(C)n1-c1ccc(N2CCOCC2)c([N+](=O)[O-])c1	.	.[9.24 µM]	.	8.2µM	?	11.6µM
Cn1ccc2cc(-c3ccc4ncnc(NCc5cccs5)c4c3)ccc21	?	/	/	/	18µM	/
CCc1ccc(C(=O)c2cn(CC(=O)Nc3cc(OC)ccc3OC)c3ccc(Cl)cc3c2=O)cc1	.	/	/	?	.	?
CCSc1nnc(NC(=O)C2CCCN(C(=O)c3ccc(Cl)cc3)C2)s1 (stereo not drawn)	?	.	.	6.5µM	.	5.2µM
C#CCOCCOCCOCCNc1nc(N2CCN(C(=O)CCCCCCCCCCNC(=O)[C@@H](CCC(=O)O)n3cc(CCCCCN)nn3)CC2)nc(N2CCN(C(=O)CCCCCCCCCCNC(=O)[C@H](CO)n3cc(CCCSC)nn3)CC2)n1	.	.	.	13µM	.	.
Cc1cc(C)c(NC(=O)NC(=O)C(Cl)(Cl)Cl)c(C)c1	.	.	.	.	.	.
COCCOC(=O)c1[nH]c2c(c1C)C(=O)C(C(=O)OC)C(C)C2 (stereo not drawn)	.	.	.	.	.	.
COc1cc(C2c3cc4c(cc3C(OC3OC5COC(C)O[C@@H]5C(O)C3O)C3COC(=O)C23)OCO4)cc(OC)c1O (stereo partly drawn)	/	/	/	0.18µM	/	0.15µM
Cc1nc2c(C)cccc2cc1C(=O)N/N=C/c1ccc(N(C)C)cc1	?	?	?	5.8µM	.	11.6µM
C=CCNC(=S)N/N=C(\C)c1ccc(OC)cc1	.	.	.	?	.	?
COCCn1c(SCC(=O)NCc2ccccc2)nc2ccccc21	.	.	.	.	.	.
CCCn1cc(CN2CCC(C(=O)Nc3cccc(-c4cscn4)c3)CC2)c(C)n1	.	.	.	?	?	?
CC(C)(C)OC(=O)C[C@H]1C/C=C\C[C@@H](CC(=O)N[C@@H](CO)Cc2ccccc2)C(=O)NC[C@@H](c2ccccc2)OC1=O	?	.	.	.	?	.
CCNC(=O)C1(C)CCN(C(=O)c2ccc(C(F)(F)F)cc2)C1 (stereo not drawn)	.	.	.	.	.	.
O=C(C(Cc1ccccc1)n1cccc1)N1CCN(c2ccccc2)CC1 (stereo not drawn)	.	.	.	23µM	?	26µM
COC(=O)C1=C(C)NC2=C(C(=O)CC(C)(C)C2)C1c1ccccn1 (stereo not drawn)	.	.	.	.	.	.
Cc1ccc(C)c(Nc2nn3c(=O)c4ccc(C(=O)NCCC5=CCCCC5)cc4nc3s2)c1	.	/	/	6.5µM	.	7.3µM
CCOC(=O)c1ccc(NC(=O)C2CC(O)CN2S(=O)(=O)c2ccc(C)cc2)cc1 (stereo not drawn)	.	.	.	.	.	?
CCOc1ccc(NC(=O)Nc2cccs2)cc1	.	.	.	10µM	.	18µM
CCN(CCCNC(=O)CNC(=O)c1nn(-c2ccc(OC)c(OC)c2)c(=O)c2ccccc12)c1ccccc1	.	.	.	?	.	18µM
Cc1cc(NC(=O)CS(=O)(=O)c2cn(Cc3cccc(C(F)(F)F)c3)c3ccccc23)no1	.	.	.	?	.	20.6µM
COc1ccc(NC(=O)N2CC[C@@]3(CCCN(C(=O)c4c(C)noc4C)C3)C2)cc1	/	/	/	.	/	.
